# Results: PubChem BioAssay (Tox21)
# Several values for one entry are separate records, joined by “and”; a condition that tells them apart may be missing. Equal values may be shown once. Values without a mark were called inactive. Results filed as inconclusive are left out. Where a call stands in place of a potency, no number is given. Activity calls are given as the source filed them. Unless noted, calls come from the whole dose curve; as a rule, active = well fitted curve in the direction sought with a large enough effect in the repeat runs; inconclusive = weak or mixed curves; inactive = no such curve, though single readings can be large; an effect the other way counts as inactive or inconclusive.
# Columns and labels:
# [1] = qHTS assay to identify small molecule antagonists of the glucocorticoid receptor (GR) signaling pathway - cell viability counter screen (AID 720693); note: nearly all actives have a fitted effect of over 55% in size; note: potency is the fitted concentration of half-maximal effect
# [2] = qHTS assay for identifying genotoxic compounds that show differential cytotoxicity against isogenic chicken DT40 cell lines with known DNA damage response pathways - wild type cell line (AID 743012); note: nearly all actives have a fitted effect of over 60% in size; note: potency is the fitted concentration of half-maximal effect
# Summary of the method: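 300 wt DT40 cells/well; cpd (DMSO) pintool-transferred after ~0.5 h at 37 C/5% CO2; 40 h incubation; CellTiter-Glo added, 30 min RT; luminescence read.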
# [3] = qHTS assay for identifying genotoxic compounds that show differential cytotoxicity against isogenic chicken DT40 cell lines with known DNA damage response pathways - Rev3 mutant cell line (AID 743014); note: nearly all actives have a fitted effect of over 55% in size; note: potency is the fitted concentration of half-maximal effect
# [4] = qHTS assay for identifying genotoxic compounds that show differential cytotoxicity against isogenic chicken DT40 cell lines with known DNA damage response pathways - Rad54/Ku70 mutant cell line (AID 743015); note: nearly all actives have a fitted effect of over 60% in size; note: potency is the fitted concentration of half-maximal effect
# [5] = qHTS assay to identify small molecule antagonists of the androgen receptor (AR) signaling pathway - cell viability counter screen (AID 743033; note: nearly all actives have a fitted effect of over 45% in size; note: potency is the fitted concentration of half-maximal effect)
# [6] = target: Androgen receptor (Homo sapiens) (UniProt P10275); experiment: qHTS assay to identify small molecule antagonists of the androgen receptor (AR) signaling pathway (AID 743035; active = well fitted inhibition curve with a large enough effect in the signal ratio in the repeat runs, not every such curve was filed as active; the % refers to the signal ratio; note: potency is the fitted concentration of half-maximal effect)
# Androgen receptor (Homo sapiens), sequence (P10275 whole entry, looked up): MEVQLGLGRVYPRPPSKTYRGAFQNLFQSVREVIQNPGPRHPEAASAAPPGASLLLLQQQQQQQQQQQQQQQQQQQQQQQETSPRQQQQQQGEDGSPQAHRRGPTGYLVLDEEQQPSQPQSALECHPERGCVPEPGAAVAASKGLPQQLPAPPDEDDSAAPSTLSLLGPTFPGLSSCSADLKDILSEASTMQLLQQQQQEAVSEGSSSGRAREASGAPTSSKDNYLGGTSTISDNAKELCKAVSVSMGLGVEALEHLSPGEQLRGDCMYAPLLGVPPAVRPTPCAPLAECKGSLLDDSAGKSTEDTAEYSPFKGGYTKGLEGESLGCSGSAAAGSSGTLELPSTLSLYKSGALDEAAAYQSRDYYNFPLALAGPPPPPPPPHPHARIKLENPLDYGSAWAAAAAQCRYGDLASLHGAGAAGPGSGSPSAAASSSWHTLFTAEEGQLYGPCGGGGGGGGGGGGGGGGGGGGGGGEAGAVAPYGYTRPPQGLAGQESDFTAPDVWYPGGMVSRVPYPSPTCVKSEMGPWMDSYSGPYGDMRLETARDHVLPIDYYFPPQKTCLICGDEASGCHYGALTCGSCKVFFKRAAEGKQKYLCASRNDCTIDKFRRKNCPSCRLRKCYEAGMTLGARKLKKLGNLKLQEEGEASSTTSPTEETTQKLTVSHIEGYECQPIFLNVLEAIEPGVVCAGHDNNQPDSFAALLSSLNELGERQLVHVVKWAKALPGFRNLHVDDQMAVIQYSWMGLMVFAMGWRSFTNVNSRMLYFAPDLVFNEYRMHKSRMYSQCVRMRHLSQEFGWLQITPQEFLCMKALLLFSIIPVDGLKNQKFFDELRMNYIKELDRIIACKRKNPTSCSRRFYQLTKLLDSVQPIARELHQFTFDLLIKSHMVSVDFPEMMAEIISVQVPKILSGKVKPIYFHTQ
# Summary of the method: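 In this cell-based reporter screen, compounds were tested in concentration series against R1881-activated HEK293 cells expressing beta-lactamase under UAS control; after 16 h at 37C, FRET substrate was added and fluorescence read 2 h later.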
# [7] = target: Androgen receptor (Homo sapiens) (UniProt P10275); experiment: qHTS assay to identify small molecule agonists of the androgen receptor (AR) signaling pathway using the MDA cell line (AID 743040; note: nearly all actives have a fitted effect of over 20% in size)
# Summary of the method: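 Stable MMTV-luciferase reporter in MDA-kb2 cells; note the promoter carries GR as well as AR response elements. 16 h compound treatment, 37C, 0% CO2; ONE-Glo luminescence endpoint.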
# [8] = qHTS assay to identify small molecule antagonists of the androgen receptor (AR) signaling pathway using the MDA cell line - cell viability counter screen (AID 743041; note: nearly all actives have a fitted effect of over 45% in size; note: potency is the fitted concentration of half-maximal effect)
# Summary of the method: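 Using the breast carcinoma line MDA-kb2 AR-luc, test chemicals were co-incubated with R1881 for 16 h; CellTiter-Fluor reagent, added at 15.5 h, provided a fluorescence measure of live cells.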
# [9] = target: Androgen receptor (Homo sapiens) (UniProt P10275); experiment: qHTS assay to identify small molecule antagonists of the androgen receptor (AR) signaling pathway using the MDA cell line (AID 743042; note: nearly all actives have a fitted effect of over 55% in size; note: potency is the fitted concentration of half-maximal effect)
# Summary of the method: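 Antagonist mode: compounds plus R1881 agonist added to MDA-kb2 AR-luc cells, incubated 16 h at 37C. Luciferase reporter luminescence quantified, with multiplexed CellTiter-Fluor readout for cell viability.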
# [10] = qHTS assay to identify small molecule antagonists of the thyroid receptor (TR) signaling pathway - cell viability counter screen (AID 743064); note: nearly all actives have a fitted effect of over 50% in size; note: potency is the fitted concentration of half-maximal effect
# Summary of the method: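 GH3.TRE-Luc rat pituitary cells dosed after 4 hr plating, co-stimulated with T3 at 1 nM final, incubated 23.5 h at 37 C. Viability measured in the same wells by CellTiter-Fluor fluorescence after 30 min further at 37 C.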
# [11] = qHTS assay to identify small molecule antagonists of the thyroid receptor (TR) signaling pathway (AID 743065); note: nearly all actives have a fitted effect of over 55% in size; note: potency is the fitted concentration of half-maximal effect
# Summary of the method: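 Antagonism measured as loss of luciferase signal in GH3 cells stably carrying a TRE-luciferase reporter, co-treated with compound and T3 (1 nM final) for 23.5 h at 37 C. Viability was read in the same well by CellTiter-Fluor.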
# [12] = tested on: thyroid hormone receptor (rat, GH3 cells); experiment: qHTS assay to identify small molecule agonists of the thyroid receptor (TR) signaling pathway (AID 743066; calls by dose curve)
# [13] = qHTS assay to identify small molecule antagonists of the estrogen receptor alpha (ER-alpha) signaling pathway - cell viability counter screen (AID 743074; calls by dose curve; note: nearly all actives have a fitted effect of over 45% in size; note: potency is the fitted concentration of half-maximal effect)
# [14] = target: Estrogen receptor (Homo sapiens) (UniProt P03372); experiment: qHTS assay to identify small molecule agonists of the estrogen receptor alpha (ER-alpha) signaling pathway (AID 743075; calls by dose curve); settings: HEK293 ER-alpha-UAS-bla, beta-lactamase FRET ratio, 18 h; activation: at 70.1 µM (top of the series)
# Estrogen receptor (Homo sapiens), sequence (P03372 whole entry, looked up): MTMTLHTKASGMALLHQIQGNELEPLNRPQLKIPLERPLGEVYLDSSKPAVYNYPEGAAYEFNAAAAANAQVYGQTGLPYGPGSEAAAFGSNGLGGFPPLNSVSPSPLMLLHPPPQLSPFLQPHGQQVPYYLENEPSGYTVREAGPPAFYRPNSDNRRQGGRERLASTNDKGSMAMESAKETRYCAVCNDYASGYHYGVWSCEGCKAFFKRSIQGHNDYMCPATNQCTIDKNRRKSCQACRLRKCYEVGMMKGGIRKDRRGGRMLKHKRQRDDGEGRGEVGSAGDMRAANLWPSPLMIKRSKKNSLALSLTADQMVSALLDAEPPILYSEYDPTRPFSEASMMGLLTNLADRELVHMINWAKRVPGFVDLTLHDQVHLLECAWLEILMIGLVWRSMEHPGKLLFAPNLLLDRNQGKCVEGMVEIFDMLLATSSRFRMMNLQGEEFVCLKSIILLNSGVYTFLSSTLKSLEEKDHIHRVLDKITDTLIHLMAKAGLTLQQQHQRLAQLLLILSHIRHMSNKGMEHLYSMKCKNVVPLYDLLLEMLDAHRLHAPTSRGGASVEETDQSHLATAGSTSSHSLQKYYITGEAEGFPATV
# [15] = qHTS assay to identify small molecule antagonists of the estrogen receptor alpha (ER-alpha) signaling pathway using the BG1 cell line - cell viability counter screen (AID 743081);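 note: compound given together with 17beta-estradiol as the ER stimulus; nearly all actives have a fitted effect of over 45% in size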; note: potency is the fitted concentration of half-maximal effect
# [16] = target: Aromatase (Homo sapiens) (UniProt P11511); experiment: qHTS assay to identify aromatase inhibitors (AID 743083); note: nearly all actives have a fitted effect of over 55% in size; note: potency is the fitted concentration of half-maximal effect
# Aromatase (Homo sapiens), sequence (P11511 whole entry, looked up): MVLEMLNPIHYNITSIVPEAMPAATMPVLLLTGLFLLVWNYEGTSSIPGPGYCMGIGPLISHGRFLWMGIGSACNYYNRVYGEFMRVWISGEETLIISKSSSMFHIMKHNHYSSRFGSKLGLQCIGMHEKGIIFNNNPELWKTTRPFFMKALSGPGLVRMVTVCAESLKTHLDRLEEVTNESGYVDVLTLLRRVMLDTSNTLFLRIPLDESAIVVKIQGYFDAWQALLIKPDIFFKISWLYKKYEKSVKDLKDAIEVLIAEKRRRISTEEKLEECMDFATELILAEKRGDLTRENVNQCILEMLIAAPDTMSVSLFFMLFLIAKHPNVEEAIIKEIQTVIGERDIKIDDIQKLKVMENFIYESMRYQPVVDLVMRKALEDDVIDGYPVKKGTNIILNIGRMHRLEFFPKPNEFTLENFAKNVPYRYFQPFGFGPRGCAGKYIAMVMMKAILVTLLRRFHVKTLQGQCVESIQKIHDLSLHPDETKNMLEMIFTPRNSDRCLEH
# [17] = qHTS assay to identify aromatase inhibitors - cell viability counter screen (AID 743084); note: potency is the fitted concentration of half-maximal effect
# [18] = target: Estrogen receptor (Homo sapiens) (UniProt P03372); experiment: qHTS assay to identify small molecule antagonists of the estrogen receptor alpha (ER-alpha) signaling pathway (AID 743069; active = well fitted curve in the direction sought with a large enough effect in the signal ratio in the repeat runs, not every such curve was filed as active; the % refers to the signal ratio; note: potency is the fitted concentration of half-maximal effect)
# Summary of the method: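 Fluorescence intensity from a beta-lactamase FRET substrate served as the read-out. Cells: HEK293 with stably integrated ER-alpha-UAS-bla reporter. Agonist 17beta-estradiol was co-added with compounds; incubation 18 hr at 37C, substrate 2 hr at room temperature.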
# [19] = qHTS assay to identify small molecule antagonists of the estrogen receptor alpha (ER-alpha) signaling pathway using the BG1 cell line (AID 743080; calls by dose curve;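 note: BG1 cells stimulated with 17beta-estradiol alongside compound; nearly all actives have a fitted effect of over 25% in size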; note: potency is the fitted concentration of half-maximal effect)
# Summary of the method: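 Readout is ONE-Glo luminescence, taken 30 min at room temperature after reagent addition, preceded by a CellTiter-Fluor viability read; BG1-Luc-4E2 cells had received compound and 17beta-estradiol for 21.5 h at 37 C.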
# [20] = target: Estrogen receptor (Homo sapiens) (UniProt P03372); experiment: qHTS assay to identify small molecule agonists of the estrogen receptor alpha (ER-alpha) signaling pathway using the BG1 cell line (AID 743079); settings: BG1Luc4E2 cells, ERE-luciferase agonist, 22 h; note: nearly all actives have a fitted effect of over 20% in size; note: potency is the fitted concentration of half-maximal effect
compound,measurement,setting,value
NNc1nc(-c2ccc([N+](=O)[O-])cc2)cs1,Potency,[1],43.6 µM (active)
same,Potency,[2],6.11 µM (active)
same,Potency,[3],1.72 µM (active)
same,Potency,[4],4.33 µM (active)
same,Potency,[5],30.9 µM (active)
same,Potency,[6],24.5 µM (active)
same,Potency,[7],inactive
same,Potency,[8],61.1 µM (active)
same,Potency,[9],48.6 µM (active)
same,Potency,[10],68.6 µM (active)
same,Potency,[11],30.6 µM (active)
same,Potency,[12],inactive
same,Potency,[13],15.5 µM (active)
same,Potency,[14],inactive
same,Potency,[15],54.5 µM (active)
same,Potency,[16],43.3 µM (active)
same,Potency,[17],30.6 µM (active)
Cc1cc(O)c(C(C)(C)C)cc1C(C)(C)C,Potency,[1],43.6 µM (active)
same,Potency,[2],10.9 µM (active)
same,Potency,[3],6.86 µM (active)
same,Potency,[4],13.7 µM (active)
same,Potency,[5],21.9 µM (active)
same,Potency,[7],inactive
same,Potency,[8],43.3 µM (active)
same,Potency,[9],54.5 µM (active)
same,Potency,[10],24.3 µM (active)
same,Potency,[11],21.7 µM (active)
same,Potency,[12],inactive
same,Potency,[13],17.4 µM (active)
same,Potency,[15],inactive
same,Potency,[16],54.5 µM (active)
same,Potency,[17],54.5 µM (active)
CCCCCCCCCCn1cc[n+](CCCCCCCCCC)c1C,Potency,[1],13.8 µM (active)
same,Potency,[2],0.273 µM (active)
same,Potency,[3],0.109 µM (active)
same,Potency,[4],0.122 µM (active)
same,Potency,[5],4.37 µM (active)
same,Potency,[7],inactive
same,Potency,[8],24.4 µM (active)
same,Potency,[9],2.17 µM (active)
same,Potency,[10],6.87 µM (active)
same,Potency,[11],3.86 µM (active)
same,Potency,[18],61.7 µM [cytotoxic] (active)
same,Potency,[13],19.5 µM (active)
same,Potency,[19],8.64 µM (active)
same,Potency,[15],48.6 µM (active)
same,Potency,[16],5.45 µM (active)
same,Potency,[17],24.4 µM (active)
C[C@]12CCC(=O)C=C1CC[C@@H]1[C@@H]2[C@@H](O)C[C@@]2(C)[C@H]1CC[C@]2(O)C(=O)COC(=O)CCC(=O)O,Potency,[1],inactive
same,Potency,[2],26.6 µM (active)
same,Potency,[3],18.8 µM (active)
same,Potency,[4],26.6 µM (active)
same,Potency,[5],inactive
same,Potency,[8],inactive
same,Potency,[10],inactive
same,Potency,[11],inactive
same,Potency,[12],inactive
same,Potency,[13],inactive
same,Potency,[14],inactive
same,activation,[20]; at 70.3 µM (top of the series),9.99%
same,Potency,[16],inactive
same,Potency,[17],inactive
CN1CCN(CCC(=O)N2c3ccccc3Sc3ccc(C(F)(F)F)cc32)CC1,Potency,[1],inactive
same,Potency,[2],16.8 µM (active)
same,Potency,[3],13.3 µM (active)
same,Potency,[4],21.1 µM (active)
same,Potency,[5],inactive
same,Potency,[6],inactive
same,Potency,[7],inactive
same,Potency,[8],inactive
same,Potency,[9],inactive
same,Potency,[10],11.9 µM (active)
same,Potency,[11],26.6 µM (active)
same,Potency,[18],inactive
same,Potency,[14],inactive
same,activation,[20]; at 70.3 µM (top of the series),-0.0617%
same,Potency,[19],inactive
same,Potency,[16],inactive
same,Potency,[17],inactive
O=C(O)c1cc(O)c2c(c1)C(=O)c1cccc(O)c1C2=O,Potency,[1],inactive
same,Potency,[2],inactive
same,Potency,[3],inactive
same,Potency,[4],inactive
same,Potency,[5],inactive
same,Potency,[8],inactive
same,Potency,[10],inactive
same,Potency,[11],inactive
same,Potency,[12],inactive
same,Potency,[18],inactive
same,Potency,[13],inactive
same,Potency,[14],inactive
same,Potency,[20],39.7 µM (active)
same,Potency,[19],inactive
same,Potency,[16],inactive
same,Potency,[17],inactive
CCOC(=O)O[C@]1(C(=O)OCCl)CC[C@H]2[C@@H]3CCC4=CC(=O)C=C[C@]4(C)[C@H]3[C@@H](O)C[C@@]21C,Potency,[1],inactive
same,Potency,[2],inactive
same,Potency,[3],inactive
same,Potency,[4],inactive
same,Potency,[5],inactive
same,Potency,[8],inactive
same,Potency,[10],inactive
same,Potency,[11],inactive
same,Potency,[12],inactive
same,Potency,[13],inactive
same,Potency,[15],inactive
same,Potency,[16],inactive
same,Potency,[17],inactive
CCCCCCCCNC(C)C(O)c1ccc(SC(C)C)cc1 (centres undefined),Potency,[1],10.7 µM (active)
same,Potency,[2],1.88 µM (active)
same,Potency,[3],1.68 µM (active)
same,Potency,[4],1.68 µM (active)
same,Potency,[5],21.3 µM (active)
same,Potency,[7],inactive
same,Potency,[9],inactive
same,Potency,[10],5.31 µM (active)
same,Potency,[11],5.96 µM (active)
same,Potency,[13],9.52 µM (active)
same,Potency,[16],29.8 µM (active)
CCCCCCCCCCCC[N+](C)(C)CCCCCCCCCCCC,Potency,[1],24.5 µM (active)
same,Potency,[2],4.33 µM (active)
same,Potency,[3],3.86 µM (active)
same,Potency,[4],4.33 µM (active)
same,Potency,[5],19.5 µM (active)
same,Potency,[8],27.3 µM (active)
same,Potency,[10],24.3 µM (active)
same,Potency,[11],17.2 µM (active)
same,Potency,[12],inactive
same,Potency,[18],inactive
same,Potency,[13],24.5 µM (active)
same,Potency,[15],68.6 µM (active)
same,Potency,[16],17.2 µM (active)
same,Potency,[17],21.7 µM (active)
CCCCCCCCCCCCCCCC(=O)OC[C@H](O)[C@H]1OC(=O)C(O)=C1O,Potency,[1],inactive
same,Potency,[2],inactive
same,Potency,[3],inactive
same,Potency,[4],inactive
same,Potency,[5],inactive
same,Potency,[6],inactive
same,Potency,[7],inactive
same,Potency,[9],inactive
same,Potency,[10],inactive
same,Potency,[11],inactive
same,Potency,[12],inactive
same,Potency,[18],inactive
same,Potency,[13],inactive
same,Potency,[14],inactive
same,activation,[20]; at 70.3 µM (top of the series),0.436% and 6.85%
same,Potency,[19],inactive
same,Potency,[15],inactive
same,Potency,[16],inactive
same,Potency,[17],inactive
CCC(N)(CO)CO,Potency,[1],inactive
same,Potency,[2],inactive
same,Potency,[3],inactive
same,Potency,[4],inactive
same,Potency,[5],inactive
same,Potency,[8],inactive
same,Potency,[10],inactive
same,Potency,[11],inactive
same,Potency,[12],inactive
same,Potency,[18],inactive
same,Potency,[13],inactive
same,Potency,[14],inactive
same,activation,[20]; at 95 µM (top of the series),-5.95%
same,Potency,[19],inactive
same,Potency,[15],inactive
same,Potency,[16],inactive
same,Potency,[17],inactive
CCc1cc(Cc2cc(CC)cc(C(C)(C)C)c2O)c(O)c(C(C)(C)C)c1,Potency,[1],11 µM (active)
same,Potency,[2],21.7 µM (active)
same,Potency,[3],19.3 µM (active)
same,Potency,[4],15.4 µM (active)
same,Potency,[5],24.5 µM (active)
same,Potency,[6],13.8 µM (active)
same,Potency,[7],inactive
same,Potency,[8],inactive
same,Potency,[10],7.7 µM (active)
same,Potency,[11],6.11 µM (active)
same,Potency,[12],inactive
same,Potency,[13],15.5 µM (active)
same,Potency,[15],68.6 µM (active)
same,Potency,[16],30.6 µM (active)
same,Potency,[17],61.1 µM (active)
